Compounds with a hit are over-represented: about 1.4% of the library has one in this group of screens.
PV pol inh: inhibitors of poliovirus RNA polymerase binding and polymerization; P03300; poliovirus polymerase elongation, fluorescence polarization; stronger effect = lower value; % elongation, % (compound at 16.7 µg/mL); hit rate 0.66% among 150,000; in the data active means % elongation below about 90%
Target sequence (P03300 1749-2209 limits assumed): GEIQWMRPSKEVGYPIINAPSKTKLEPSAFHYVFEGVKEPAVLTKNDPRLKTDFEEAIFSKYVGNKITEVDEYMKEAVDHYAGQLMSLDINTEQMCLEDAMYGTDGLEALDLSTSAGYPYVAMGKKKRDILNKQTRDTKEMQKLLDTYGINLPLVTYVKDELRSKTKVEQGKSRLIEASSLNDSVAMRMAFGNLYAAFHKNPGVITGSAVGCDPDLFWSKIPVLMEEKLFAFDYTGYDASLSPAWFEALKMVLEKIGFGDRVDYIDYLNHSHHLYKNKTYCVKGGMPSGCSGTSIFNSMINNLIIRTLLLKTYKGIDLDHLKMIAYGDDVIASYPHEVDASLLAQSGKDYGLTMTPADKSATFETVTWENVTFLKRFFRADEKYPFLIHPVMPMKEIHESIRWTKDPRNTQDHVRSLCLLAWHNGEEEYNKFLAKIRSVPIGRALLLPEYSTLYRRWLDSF
Mtb MenB inh: blocks the Mycobacterium tuberculosis MenB enzyme; MenB enzyme assay, absorbance read-out; inhibition, % (no concentration beside the values); hit rate 0.43% among 100,000; in the data active means inhibition above about 21%, passing the limit was not always enough
MbtI inh: MbtI salicylate synthase inhibition; P9WFX0; purified MbtI enzyme, fluorescence intensity read-out; inhibition, % (test concentration not listed); hit rate 0.89% among 100,000; AID 493033; in the data active means inhibition mostly above about 56%, no sharp cut-off; inactive means mostly below about 77%
* marks the source's active call; other numbers are inactive results; nt = no result shown; ! = not active in a repeat.

SMILES	PV pol inh	Mtb MenB inh	MbtI inh
C#CCN1C(=O)C2C(C(=O)NC)C3C=CC2(O3)C1C(=O)NCc1ccc(OC)cc1 (stereo not given)	101	54*	-1
COCCn1c(C)cc(C(=O)COC(=O)CN2C(=O)c3ccccc3C2=O)c1C	104	7	12
CN(C(=O)CN1N=NC2C(=O)N(c3ccc(Br)cc3)C(=O)C21)c1ccccc1 (stereo not given)	102	-11	-8
COc1cccc(/C=N/n2c(N3CCOCC3)nc3ccccc32)c1OC	104	-23	69
Cc1nc2c(cnn2-c2ccccc2)c(=O)n1-c1ccccc1	103	-15	4
Cc1ccc(C2=Nn3c(nnc3C3CCCCC3)SC2C)cc1 (stereo not given)	96	-25	50
COc1ccccc1OCCNc1ncnc2sccc12	104	-5	4
O=C(O)c1nc(Cl)c(Cl)c(N2CCCCC2)c1Cl	103	-17	-9
CN1CCN(c2ccc(Cl)cc2NC(=S)Nc2cccnc2)CC1	101	-16	1
O=C(O)c1cccc(NNC(=O)c2ccc3c(c2)OCCO3)c1	102	0	16
CCS(=O)(=O)c1ccc2oc(Nc3ccc(C(C)C)cc3)nc2c1	70*	-20	65
CCCC(C)C(=O)N1CCC(Cc2ccccc2)CC1 (stereo not given)	102	-32	-9
CC(=O)Nc1cccc(SSc2cccc(NC(C)=O)c2)c1	99	10	97*
Cc1ccc(C)c(OCCn2cc(C(=O)c3cccs3)c3ccccc32)c1	102	nt	nt
CCOCC(O)CN (stereo not given)	100	-10	-4
O=C1C(c2cc(Cl)cc(Cl)c2)=C(O)c2ccccc21	98	-32	89*
O=C1Nc2ccccc2S/C1=C\c1ccccc1	101	-48	-23
COc1cc2ccc(=O)oc2c(OC2OC(CO)C(O)C(O)C2O)c1O (stereo not given)	103	-36	nt
S=C(NCc1ccco1)Nc1ccccc1	102	37*	4
CC(C)Cc1csc2ncnc(NCCO)c12	88*	1	2
CCc1ccccc1NC(=O)C1=CC(c2cccc(OC)c2)=NS(=O)(=O)N1C	102	-8	2
CCc1c(C)sc(NC(=O)c2cc(-c3cccc(Cl)c3)on2)c1C#N	89	nt	nt
N#Cc1ccc(-c2cccnc2)n(CC(=O)N2CC(=O)Nc3ccccc32)c1=O	101	10	7
O=C(O)CCC(=O)c1ccc(I)cc1	101	nt	4
Cc1cc(C(=O)COC(=O)CCc2nc3ccccc3s2)c(C)n1CC1CCCO1 (stereo not given)	nt	-16	0
SMILES	PV pol inh	Mtb MenB inh	MbtI inh
CN(CC(=O)N1CCN(Cc2ccccc2)CC1)S(=O)(=O)c1cnc[nH]1	101	12	-3
O=C(O)c1ccc(C2Nc3ccccc3C3C=CCC32)cc1 (stereo not given)	59*	-18	nt
OCCSc1nc(-c2cccs2)nc2ccccc12	104	-29	72
Cc1ccc(OCCNCCN)c(Br)c1	103	-11	-3
COc1ccccc1C(=O)NCC(=O)O	100	35*	0
CCC(C)N(Cc1nc2ccccc2c(=O)[nH]1)C(=O)/C=C/c1ccco1 (stereo not given)	108	-27	43
O=c1c2ccccc2nc(-c2ccco2)n1-c1nccs1	101	42*	27
NC(=O)c1ccccc1NC(=O)COCC(=O)O	104	-40	8
CC1(C)CC(=O)C=C(NNc2ccccn2)C1	101	-78	58*
CC1=CC(=O)C(CCCC2=CC(=O)C=CC2=O)=CC1=O	102	0	100*
O=C(Oc1ccc(O)cc1)C12CC3CC(CC(C3)C1)C2	97	-52	97*
CC(C)C1C(=O)Nc2ccc(S(=O)(=O)NCc3ccccc3)cc21 (stereo not given)	101	-2	-30
O=C(Nc1nc(-c2ccccc2)cs1)C1CCC1	100	-29	10
CCC(C)n1c(=O)[nH]c2c1c(=O)n(C)c(=O)n2C (stereo not given)	nt	nt	-4
CN1CCC(N(C)C(=S)NC2CCCCC2)CC1	100	-12	-2
CCOc1ccc(NC(=O)c2c(NC(=O)c3ccccc3Br)sc3c2CCC(C)C3)cc1 (stereo not given)	78*	nt	nt
Nc1sc2c(c1C(=O)Nc1ccc(Cl)cc1)CCC2	89*	-3	nt
Cn1c(CNC(=O)C2CCCCC2)cc2cc(Cl)ccc21	104	23*	nt
Cc1ccc(Nc2nc(CSc3nnnn3Cc3cccs3)cs2)cc1	106	-42	6
Cc1ccc(/C(N)=N\O)n1C	102	52*	nt
O=C(CC(NCCN1CCOCC1)C(=O)O)Nc1ccc2ccccc2c1 (stereo not given)	102	-6	15
O=C(Nc1sc2c(c1C(=O)O)CCCC2)c1ccc(Br)cc1	85*	-20	nt
COc1cc(NC(C)CCCN)c2ncccc2c1 (stereo not given)	58*!	-4	3
CCN1CCCC1CNCc1cccc(OC)c1OC (stereo not given)	103	38*	1
COc1ccc(CN(C)C(=O)COc2ccccc2)cc1	102	-28	-8
SMILES	PV pol inh	Mtb MenB inh	MbtI inh
c1ccc(-n2nnnc2SSc2nnnn2-c2ccccc2)cc1	98	-24	59*
Cc1nc(CSc2n[nH]c(C(C)(C)C)n2)cs1	105	8	-10
COc1ccc(NC(=O)c2ccco2)cc1NC(=O)c1ccc(C)c(C)c1	104	nt	nt
CC(C)N(C(=O)Cn1c(-c2cccnc2)ccc(C#N)c1=O)C(C)C	99	-21	13
CN(C)C(=O)COC(=O)c1cc2ccccc2oc1=O	103	-23	41
CCOC(=O)c1ccc2c(c1)nc(SCC(=O)Nc1ccccc1F)n2CC	104	-2	-23
COC(=O)c1cc(COC(=O)c2ccccc2Sc2ccccc2C#N)oc1C	103	9	7
O=C(OCn1nnc2ccccc2c1=O)C1COc2ccccc2O1 (stereo not given)	100	-22	58*
CC1=CC(=Nc2c(C)n(C)n(-c3ccccc3)c2=O)c2ccccc2C1=O	101	-1	5
O=C(Cn1c(C(=O)N(Cc2ccco2)CC2CCCO2)cc2sccc21)c1ccccc1 (stereo not given)	105	-44	0
COc1ccc(C(=O)N/N=c2/c(=O)c(=O)c3ccccc23)cc1	52*	-25	-6
COc1cc(C(=O)NNc2ccccc2)cc(OC)c1OC	103	-35	-14
COC(=O)c1c(NC(=O)CCCOc2cccc(C)c2)sc2c1CCC2	101	nt	nt
CCCCCCCc1c(COC)[nH]c(=S)[nH]c1=O	102	-31	55*
CCC(=O)C1=C(c2ccccc2)N(C(=O)CC)n2cnnc2S1	104	-17	-9
COc1ccc(N2CCN(C(=O)c3cccnc3Nc3ccccc3F)CC2)cc1	102	-7	5
O=C1C=CC(=O)N1c1ccccc1Sc1ccccc1	101	nt	99*
CC(=O)C1=C(O)C=C(c2ccc(C)o2)CC1c1ccccc1 (stereo not given)	105	-57	nt
N#C/C(C(=O)N1CCCCC1)=C(/S)Nc1ccccc1	99	-17	71*
CS(=O)(=O)NCCc1c[nH]c2ccc(Cl)cc12	101	-13	4

Assay outcomes deposited in PubChem BioAssay by ICCB-Longwood Screening Facility, Harvard Medical School.
